Measurements reported in PubChem BioAssay (EPA / NIEHS).
The source made the active and inactive calls. How the source made its calls: active means hit-call score of the fitted dose curve at least 0.9, where 1 is the maximum; inactive means score below 0.9.

Target: Transcription factor Sp1 (Homo sapiens) (UniProt P08047)
Experiment: ATG_Sp1_CIS: Attagene CIS-FACTORIAL HepG2 Assay for human Specificity Protein 1 (Sp1) (AID 2282961)
Details: HepG2 Sp1 cis-reporter transcription, actives raise or lower the signal
Experimental: ATG_CIS is a cell-based, multiplexed-readout assay that uses HepG2, a human liver cell line, with measurements taken at 24 hours after chemical dosing in a 24-well plate.ATG_Sp1_CIS is one of 52 assay component(s) measured or calculated from the ATG_CIS assay. It is designed to make measurements of mRNA induction, a form of inducible reporter, as detected with fluorescence intensity signals by Reverse transcription polymerase chain reaction (RT-PCR) and Capillary electrophoresis technology.Data from the assay component ATG_Sp1_CIS was analyzed into 1 assay endpoint. This assay endpoint, ATG_Sp1_CIS, was analyzed with bidirectional fitting relative to DMSO as the negative control and baseline of activity. Using a type of inducible reporter, measures of mRNA for gain or loss-of-signal activity can be used to understand the reporter gene at the transcription factor-level as they relate to the gene SP1. Furthermore, this assay endpoint can be referred to as a primary readout, because this assay has produced multiple assay endpoints where this one serves a reporter gene function. To generalize the intended target to other relatable targets, this assay endpoint is annotated to the dna binding intended target family, where the subfamily is zinc finger.
Human liver HepG2 cells are transiently transfected with multiple reporter transcription units (MRTUs) in 6-well plates using FuGene 6 reagent (Roche; 3 ml FuGene/1 mg DNA). The MRTU constructs are regulated by a cis-regulating element (promoter). […] A major difference between the CIS and TRANS system is that in CIS activities of endogenous TFs are measured, whereas the TRANS assay evaluates changes in activities of exogenous, chimeric NR-Gal4 proteins. […] At the end of 24 hour incubation, total RNA was isolated using TriZol reagent (Invitrogen). The isolated RNA is then reverse-transcribed using oligo(dT) primer and Mo-MLV reverse transcriptase (Invitrogen) with DNAse I (Ambion) treatment for 30 min. The one-tenth of the produced cDNA was amplified by PCR using Taq DNA polymerase (Invitrogen) and two reporter sequence-specific primers. The PCR products were fluorescently labeled by primer extension with 6-arboxyfluorescein (6-FAM) 5'-labeled reporter sequence-specific primer (2 min at 95 C, 20 s at 68 C and 10 min at 72 C) and these products were digested with 5U of HpaI (New England Biolabs) for 2h at 37 C. The fragments were purified using Qiaquick PCR columns (Qiagen), analyzed on an ABI 3130xL genetic analyzer (Applied Biosystems) with peak positions identified by using a set of X-rhodamine (ROX)-labeled MapMarker1000 molecular weight standards (BioVentures). The raw capillary electrophoresis data was processed using Attagraph software (Attagene).

Sequence of Transcription factor Sp1 (Homo sapiens) (P08047 whole entry, looked up): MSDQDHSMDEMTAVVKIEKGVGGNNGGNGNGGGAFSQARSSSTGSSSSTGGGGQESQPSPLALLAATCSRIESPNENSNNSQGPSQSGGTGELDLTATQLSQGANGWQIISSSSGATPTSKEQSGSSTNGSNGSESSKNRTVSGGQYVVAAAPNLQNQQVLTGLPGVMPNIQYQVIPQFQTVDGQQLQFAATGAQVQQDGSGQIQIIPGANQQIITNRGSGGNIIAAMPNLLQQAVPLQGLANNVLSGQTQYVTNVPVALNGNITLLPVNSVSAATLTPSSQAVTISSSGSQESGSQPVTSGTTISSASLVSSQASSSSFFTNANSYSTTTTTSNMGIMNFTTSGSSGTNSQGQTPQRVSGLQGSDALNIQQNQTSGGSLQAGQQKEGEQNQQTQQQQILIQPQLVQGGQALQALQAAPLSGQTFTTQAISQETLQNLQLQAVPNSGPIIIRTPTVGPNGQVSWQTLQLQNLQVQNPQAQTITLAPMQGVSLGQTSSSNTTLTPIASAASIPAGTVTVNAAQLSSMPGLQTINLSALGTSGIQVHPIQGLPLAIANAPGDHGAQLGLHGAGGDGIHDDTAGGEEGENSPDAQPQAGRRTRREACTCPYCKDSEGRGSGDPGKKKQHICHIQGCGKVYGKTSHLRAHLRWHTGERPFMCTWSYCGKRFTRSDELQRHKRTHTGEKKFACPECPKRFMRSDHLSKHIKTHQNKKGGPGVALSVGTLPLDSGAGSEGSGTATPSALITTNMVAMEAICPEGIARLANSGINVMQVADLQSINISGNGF

Structure (SMILES) | outcome | AC50
COc1cc(C(C)C)ccc1C | inactive | –
C=C(CC(=O)O)C(=O)O | inactive | –
NCC1CCCC(CN)C1 (stereo not given) | inactive | –
CCCCCCCCCCCCCCCC(=O)OC/C=C(C)/C=C/C=C(C)/C=C/C1=C(C)CCCC1(C)C | inactive | –
CCCC(C)=O | inactive | –
Cc1ncc[nH]1 | inactive | –
CCC(Cl)C(Cl)C(Cl)CC(Cl)C(Cl)C(C)Cl (stereo not given) | inactive | –
CN(c1nccc(=O)[nH]1)C1CCN(c2nc3ccccc3n2Cc2ccc(F)cc2)CC1 | inactive | –
COc1cc([C@@H]2c3cc4c(cc3[C@@H](O[C@@H]3O[C@@H]5CO[C@@H](C)O[C@H]5[C@H](O)[C@H]3O)[C@H]3COC(=O)[C@H]23)OCO4)cc(OC)c1O | inactive | –
CCOCCOCCOCC | inactive | –
COCCOC(=O)c1ccccc1C(=O)OCCOC | inactive | –
Cc1ccc(S(=O)(=O)Oc2ccc(N=Nc3ccc(-c4ccc(N=Nc5c(O)ccc6cc(S(=O)(=O)O)cc(S(=O)(=O)O)c56)c(C)c4)cc3C)cc2)cc1 | inactive | –
[O-]n1ccccc1=S.[O-]n1ccccc1=S.[Zn+2] | inactive | –
C=Cc1ccncc1 | – | 27.1 µM (active)
Clc1ccc(C(c2ccccc2Cl)C(Cl)Cl)cc1 (stereo not given) | – | 52.7 µM (active)
CC(C)=CCCC(C)CC(=O)O (stereo not given) | inactive | –
CC(C)(C)CC(C)(C)c1ccc(OCCOCC[N+](C)(C)Cc2ccccc2)cc1 | inactive | –
CCC(C)=O | inactive | –
CCOC(=O)CN | inactive | –
NC(=S)NNC(N)=S | inactive | –

Structure (SMILES) | outcome | AC50
CS(=O)(=O)c1ccc(Cl)cc1 | inactive | –
Cc1ccc2c(c1)C(=O)OC2=O | inactive | –
C=C1C[C@]23C[C@@]1(O)CC[C@H]2[C@@]12C=C[C@H](O)[C@@](C)(C(=O)O1)[C@H]2[C@@H]3C(=O)O | inactive | –
Cc1c(OCC(F)(F)F)ccnc1CS(=O)c1nc2ccccc2[nH]1 (stereo not given) | inactive | –
O=C(O)CCCCCCCCCCCC(=O)O | inactive | –
CCOC(=O)CCc1ccccc1 | inactive | –
C=C(C)C(=O)OCC(CC)(COC(=O)C(=C)C)COC(=O)C(=C)C | inactive | –
CC(Oc1cc(Cl)ccc1Cl)C(=O)O (stereo not given) | inactive | –
CC(C)(C)C1=CC(=O)C(C(C)(C)C)=CC1=O | inactive | –
CCCCCCCCCC(=O)OC | inactive | –
C=C1CC[C@H](O)C/C1=C/C=C1\CCC[C@]2(C)[C@@H]([C@H](C)/C=C/[C@H](C)C(C)C)CC[C@@H]12 | inactive | –
c1ccc(Oc2ccccc2)cc1 | inactive | –
CN(C)c1ccncc1 | inactive | –
COc1ccc(CCN2CCC(Nc3nc4ccccc4n3Cc3ccc(F)cc3)CC2)cc1 | inactive | –
O=C1CCCC=CCCCCCCCCCC1 | – | 48.8 µM (active)
C[Si](C)(C)O[Si](C)(C)C | inactive | –
Nc1ccc(Cl)c([N+](=O)[O-])c1 | inactive | –
CS(C)=O | inactive | –
CCCCCCC(O)CCCCCCCCCCC(=O)O (stereo not given) | inactive | –
O=C1OC[C@H](Cc2cccc(O)c2)[C@H]1Cc1cccc(O)c1 | inactive | –
